This passage reports Potency, outcome and max activation results from PubChem BioAssay (Tox21).

The target in assay [1] is Nuclear receptor subfamily 1 group I member 2 (Homo sapiens) (UniProt O75469). Description: Human pregnane X receptor (PXR) small molecule agonists, qHTS assay (AID 1346982). Note: nearly all actives have a fitted effect of over 35% in size. Note: potency is the fitted concentration of half-maximal effect. In outline:
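PXR-Luc HepG2 reporter cells (CYP3A4-driven luciferase) in 5% charcoal-stripped FBS medium, plated 5 h before compound addition, then treated 24 h at 37C. Luciferase read by ONE-Glo luminescence after 30 min at room temperature.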
Background: In qHTS, concentration-response curves come from the screen itself.

Assay [2] deals with Cytochrome P450 2D6 (Homo sapiens) (UniProt P10635). Put plainly: Cytochrome P450 Family 2 Subfamily D Member 6 (CYP2D6) small molecule antagonists: luciferase reporter qHTS assay (AID 1671196). Note: nearly all actives have a fitted effect of over 50% in size. Note: potency is the fitted concentration of half-maximal effect. In outline: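 Cell-free P450-Glo system: CYP2D6 with proluciferin substrate was pre-incubated with compound for 10 min, then reacted with NADPH regeneration for 1 h at room temperature. Luciferin product was detected after 20 min, and data were reported as relative luminescence units.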
Cytochrome P450 2D6 (Homo sapiens), sequence (P10635 whole entry, looked up): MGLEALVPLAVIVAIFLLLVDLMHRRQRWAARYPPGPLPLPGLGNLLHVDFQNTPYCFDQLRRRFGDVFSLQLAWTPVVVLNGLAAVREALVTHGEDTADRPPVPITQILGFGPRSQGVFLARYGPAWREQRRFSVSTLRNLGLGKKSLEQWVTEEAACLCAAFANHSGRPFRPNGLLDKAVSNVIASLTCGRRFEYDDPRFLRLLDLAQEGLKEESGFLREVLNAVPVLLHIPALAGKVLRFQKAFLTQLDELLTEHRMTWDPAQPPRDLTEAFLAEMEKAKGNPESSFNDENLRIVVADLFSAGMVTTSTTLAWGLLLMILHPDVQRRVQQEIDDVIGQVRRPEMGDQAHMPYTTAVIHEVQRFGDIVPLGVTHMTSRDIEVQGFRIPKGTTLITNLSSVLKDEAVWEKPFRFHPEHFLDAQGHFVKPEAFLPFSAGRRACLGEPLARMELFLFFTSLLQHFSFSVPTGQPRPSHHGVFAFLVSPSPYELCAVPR
On the technique in general: In a reporter assay the amount or activity of a reporter protein is the signal.

The target of assay [3] is Cytochrome P450 2C19 (Homo sapiens) (UniProt P33261). Put plainly: Cytochrome P450 Family 2 Subfamily C Member 19 (CYP2C19) small molecule antagonists: luciferase reporter qHTS assay (AID 1671197). Note: nearly all actives have a fitted effect of over 65% in size. Note: potency is the fitted concentration of half-maximal effect. In outline:
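Enzyme-substrate mix with proluciferin substrate (P450-Glo CYP2C19 system) preincubated with compounds 10 min at room temperature; NADPH regeneration solution added, 37C for 1 h; detection reagent stops reaction, luminescence read after 20 min. Ketoconazole positive control.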

Assay [4] addresses Cytochrome P450 2C9 (Homo sapiens) (UniProt P11712). Description: Cytochrome P450 Family 2 Subfamily C Member 9 (CYP2C9) small molecule antagonists: luciferase reporter qHTS assay (AID 1671198). Note: nearly all actives have a fitted effect of over 50% in size. Note: potency is the fitted concentration of half-maximal effect. In outline: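 CYP2C9 activity was measured with a P450-Glo proluciferin substrate. Enzyme–substrate mix was held with compound for 10 min at room temperature, then NADPH regeneration solution was added for 1 h at 37C. Luciferin product was read as luminescence.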

The target of assay [5] is Voltage-gated inwardly rectifying potassium channel KCNH2 (Homo sapiens) (UniProt Q12809). Description: Human Ether-a-go-go-Related Gene (hERG) channel small molecule antagonists: fluorescence cell-based qHTS assay (AID 1671200).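 Note: hERG-expressing U2OS cells given a thallium stimulus after FluxOR II dye loading; series mostly up to about 77 µM; nearly all actives have a fitted effect of over 50% in size.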 The gist of the method: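 Channel function was assessed by thallium flux. Cells seeded the previous day and kept at 37 C took up FluxOR II dye over 1 h in the dark at room temperature, then sat another 10 min before stimulation.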
Voltage-gated inwardly rectifying potassium channel KCNH2 (Homo sapiens), sequence (Q12809 whole entry, looked up): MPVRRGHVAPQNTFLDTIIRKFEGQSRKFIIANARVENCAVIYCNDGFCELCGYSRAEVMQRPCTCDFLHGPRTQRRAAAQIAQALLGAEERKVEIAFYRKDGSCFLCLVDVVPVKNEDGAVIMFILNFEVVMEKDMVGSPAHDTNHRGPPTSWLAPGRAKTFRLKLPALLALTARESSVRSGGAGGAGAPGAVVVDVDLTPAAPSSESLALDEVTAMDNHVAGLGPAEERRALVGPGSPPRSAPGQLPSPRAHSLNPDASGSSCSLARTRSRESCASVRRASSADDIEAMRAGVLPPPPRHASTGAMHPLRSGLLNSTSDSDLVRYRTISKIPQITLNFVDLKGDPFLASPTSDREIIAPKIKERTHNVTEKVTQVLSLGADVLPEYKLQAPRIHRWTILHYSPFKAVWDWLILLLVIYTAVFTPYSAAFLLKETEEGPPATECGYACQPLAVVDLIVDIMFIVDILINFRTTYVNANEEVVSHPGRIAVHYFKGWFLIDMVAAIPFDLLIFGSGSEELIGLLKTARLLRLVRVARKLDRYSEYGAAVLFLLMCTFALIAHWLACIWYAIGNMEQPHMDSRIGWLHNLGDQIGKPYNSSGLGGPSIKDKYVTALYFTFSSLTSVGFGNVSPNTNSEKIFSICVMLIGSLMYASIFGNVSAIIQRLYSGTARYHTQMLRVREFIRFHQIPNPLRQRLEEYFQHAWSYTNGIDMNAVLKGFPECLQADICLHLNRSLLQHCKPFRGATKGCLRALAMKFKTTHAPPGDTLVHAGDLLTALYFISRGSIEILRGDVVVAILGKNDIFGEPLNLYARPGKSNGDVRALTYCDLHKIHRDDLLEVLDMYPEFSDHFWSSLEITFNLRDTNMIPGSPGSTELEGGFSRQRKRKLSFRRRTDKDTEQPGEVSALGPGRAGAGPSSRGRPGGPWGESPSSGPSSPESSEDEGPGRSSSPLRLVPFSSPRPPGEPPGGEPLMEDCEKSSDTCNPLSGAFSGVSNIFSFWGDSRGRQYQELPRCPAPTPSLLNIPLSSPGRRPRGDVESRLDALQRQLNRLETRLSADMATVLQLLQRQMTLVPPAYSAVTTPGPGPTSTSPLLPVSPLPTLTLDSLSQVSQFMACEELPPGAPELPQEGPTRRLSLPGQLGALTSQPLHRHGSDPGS
On the technique in general: hERG is a cardiac potassium channel; its block is linked to QT prolongation.

Assay [6] has as its target Cytochrome P450 3A4 (Homo sapiens) (UniProt P08684). Put plainly: Cytochrome P450 Family 3 Subfamily A Member 4 (CYP3A4) small molecule antagonists: luciferase reporter qHTS assay (AID 1671201). Note: nearly all actives have a fitted effect of over 50% in size. Note: potency is the fitted concentration of half-maximal effect. The gist of the method:
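Compounds in DMSO were pin-transferred onto CYP3A4 enzyme-substrate mix and held 10 min at room temperature. NADPH regenerating solution started the reaction for 1 h; luciferin detection reagent stopped it, and luminescence was read after 20 min.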

Assay [7] deals with Cytochrome P450 1A2 (Homo sapiens) (UniProt P05177). Description: Cytochrome P450 Family 1 Subfamily A Member 2 (CYP1A2) small molecule antagonists: luciferase reporter qHTS assay (AID 1671199). Note: nearly all actives have a fitted effect of over 50% in size. Note: potency is the fitted concentration of half-maximal effect. The gist of the method:
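P450-Glo CYP1A2 enzyme–proluciferin substrate mix with compound 10 min at room temperature, then NADPH regeneration 1 h at room temperature. Luciferin detection reagent added, luminescence read after 20 min; furafylline positive control.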

For assay [8], the target named is Nuclear receptor subfamily 1 group I member 2 (Rattus norvegicus) (UniProt Q9R1A7). Description: Rat pregnane X receptor (rPXR) activation by small molecules, qHTS assay (AID 1346983). Note: nearly all actives have a fitted effect of over 20% in size. Note: potency is the fitted concentration of half-maximal effect. To be noted: rPXR luciferase reporter cells, One-Glo luminescence, 24 h; max activation: stronger effect = higher value. The gist of the method: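 Cell-based rPXR luciferase reporter assay, 2,000 cells per well, rested 5hr at 37 C before compound addition in DMSO, then 24 hr at 37 C. One-Glo reagent was added and luminescence read after 30 min at room temperature.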
Nuclear receptor subfamily 1 group I member 2 (Rattus norvegicus), sequence (Q9R1A7 whole entry, looked up): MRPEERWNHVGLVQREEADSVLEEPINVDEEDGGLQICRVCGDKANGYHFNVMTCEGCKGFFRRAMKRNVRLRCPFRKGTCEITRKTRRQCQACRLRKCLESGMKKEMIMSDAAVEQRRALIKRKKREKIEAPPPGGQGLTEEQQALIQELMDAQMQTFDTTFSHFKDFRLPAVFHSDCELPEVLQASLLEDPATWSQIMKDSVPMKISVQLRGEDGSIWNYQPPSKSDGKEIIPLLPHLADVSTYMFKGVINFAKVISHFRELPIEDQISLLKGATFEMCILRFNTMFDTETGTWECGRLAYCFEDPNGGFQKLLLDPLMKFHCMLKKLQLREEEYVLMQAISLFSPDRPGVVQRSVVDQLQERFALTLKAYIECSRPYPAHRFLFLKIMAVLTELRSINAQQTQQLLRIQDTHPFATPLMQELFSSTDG

Where “and” joins values, the source holds several entries; their conditions need not be identical. Equal values may be shown once. Results filed as inconclusive are left out. Where a structure was tested more than once in an assay, its records may differ in their call. Calls of active or inactive are those of the source. Calls come from the whole dose curve; as a rule, active = well fitted curve in the direction sought with a large enough effect in the repeat runs; inconclusive = weak or mixed curves; inactive = no such curve, though single readings can be large; an effect the other way counts as inactive or inconclusive.
% is set by controls: 0 for no effect and ±100 for the full control effect.

Cytochrome P450 1A2 (Homo sapiens), sequence (P05177 whole entry, looked up): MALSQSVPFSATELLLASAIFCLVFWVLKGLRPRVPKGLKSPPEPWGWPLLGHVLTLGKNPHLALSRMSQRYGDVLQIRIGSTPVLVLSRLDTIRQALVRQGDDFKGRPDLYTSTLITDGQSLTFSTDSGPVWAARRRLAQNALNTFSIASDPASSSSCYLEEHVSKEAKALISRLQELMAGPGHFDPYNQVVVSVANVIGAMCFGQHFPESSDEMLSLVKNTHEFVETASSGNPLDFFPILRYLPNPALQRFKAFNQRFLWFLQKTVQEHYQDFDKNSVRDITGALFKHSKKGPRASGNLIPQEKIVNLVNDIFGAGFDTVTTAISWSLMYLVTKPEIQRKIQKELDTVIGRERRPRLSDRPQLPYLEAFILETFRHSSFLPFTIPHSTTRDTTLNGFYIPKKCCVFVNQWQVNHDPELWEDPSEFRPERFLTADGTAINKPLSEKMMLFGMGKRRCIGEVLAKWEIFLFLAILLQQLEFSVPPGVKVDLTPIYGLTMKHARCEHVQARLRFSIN
Nuclear receptor subfamily 1 group I member 2 (Homo sapiens), sequence (O75469 whole entry, looked up): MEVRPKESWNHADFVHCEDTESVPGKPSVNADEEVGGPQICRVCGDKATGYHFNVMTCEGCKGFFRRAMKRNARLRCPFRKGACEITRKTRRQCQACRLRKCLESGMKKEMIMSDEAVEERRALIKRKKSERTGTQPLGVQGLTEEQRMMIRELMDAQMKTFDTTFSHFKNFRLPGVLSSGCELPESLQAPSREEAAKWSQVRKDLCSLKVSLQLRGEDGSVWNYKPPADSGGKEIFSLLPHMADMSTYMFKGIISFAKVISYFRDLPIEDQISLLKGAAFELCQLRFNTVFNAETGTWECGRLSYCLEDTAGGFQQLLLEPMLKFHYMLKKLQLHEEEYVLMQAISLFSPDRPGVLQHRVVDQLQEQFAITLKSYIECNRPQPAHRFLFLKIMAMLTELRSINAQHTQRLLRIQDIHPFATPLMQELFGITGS
Cytochrome P450 3A4 (Homo sapiens), sequence (P08684 whole entry, looked up): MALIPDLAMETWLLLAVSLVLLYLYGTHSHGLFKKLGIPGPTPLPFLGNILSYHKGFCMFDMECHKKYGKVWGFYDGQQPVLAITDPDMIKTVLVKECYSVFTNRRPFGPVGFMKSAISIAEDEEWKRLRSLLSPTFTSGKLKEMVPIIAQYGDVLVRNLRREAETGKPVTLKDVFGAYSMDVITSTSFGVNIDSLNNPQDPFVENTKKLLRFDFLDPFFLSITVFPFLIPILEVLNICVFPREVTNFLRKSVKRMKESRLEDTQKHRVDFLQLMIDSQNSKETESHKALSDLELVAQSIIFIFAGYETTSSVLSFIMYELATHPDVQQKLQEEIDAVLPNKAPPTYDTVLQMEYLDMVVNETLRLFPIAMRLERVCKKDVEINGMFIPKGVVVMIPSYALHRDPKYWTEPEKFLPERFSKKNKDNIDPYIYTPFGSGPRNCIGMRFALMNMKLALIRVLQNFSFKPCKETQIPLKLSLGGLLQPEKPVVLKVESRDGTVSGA
Cytochrome P450 2C9 (Homo sapiens), sequence (P11712 whole entry, looked up): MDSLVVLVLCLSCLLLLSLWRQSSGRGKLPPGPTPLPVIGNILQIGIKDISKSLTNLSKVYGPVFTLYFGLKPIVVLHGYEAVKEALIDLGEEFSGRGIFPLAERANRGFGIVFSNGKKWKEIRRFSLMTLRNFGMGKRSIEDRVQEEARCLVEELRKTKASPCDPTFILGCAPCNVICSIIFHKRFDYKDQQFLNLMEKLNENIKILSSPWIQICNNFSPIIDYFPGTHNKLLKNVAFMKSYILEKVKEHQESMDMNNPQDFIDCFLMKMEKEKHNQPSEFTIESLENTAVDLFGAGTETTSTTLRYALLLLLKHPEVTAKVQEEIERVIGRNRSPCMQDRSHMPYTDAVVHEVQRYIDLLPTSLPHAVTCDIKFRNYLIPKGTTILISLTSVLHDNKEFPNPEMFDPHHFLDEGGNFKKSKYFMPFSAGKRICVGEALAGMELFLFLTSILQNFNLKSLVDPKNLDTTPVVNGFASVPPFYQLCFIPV
Cytochrome P450 2C19 (Homo sapiens), sequence (P33261 whole entry, looked up): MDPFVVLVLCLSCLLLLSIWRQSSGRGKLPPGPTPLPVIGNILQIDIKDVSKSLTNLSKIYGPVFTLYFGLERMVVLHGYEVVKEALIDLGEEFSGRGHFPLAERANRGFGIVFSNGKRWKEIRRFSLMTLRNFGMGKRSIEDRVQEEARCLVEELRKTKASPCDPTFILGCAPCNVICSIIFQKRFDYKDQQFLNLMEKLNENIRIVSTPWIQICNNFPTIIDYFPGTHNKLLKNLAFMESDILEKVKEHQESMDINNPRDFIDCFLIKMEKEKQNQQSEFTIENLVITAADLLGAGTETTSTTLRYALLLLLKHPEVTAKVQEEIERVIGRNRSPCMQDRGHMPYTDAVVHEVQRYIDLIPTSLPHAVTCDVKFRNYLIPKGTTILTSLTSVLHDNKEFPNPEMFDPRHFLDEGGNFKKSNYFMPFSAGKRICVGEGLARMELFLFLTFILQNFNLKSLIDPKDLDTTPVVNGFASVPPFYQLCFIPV

With `CC1=C(C)S(=O)(=O)CCS1(=O)=O`, the Potency entry in assay [1], in assay [2], in assay [4] and in assay [6] was “inactive” throughout. For the same molecule, the Potency in assay [3] is 69.7 µM (active) and inactive. Further, the molecule was called inactive in assay [5].
Take `COc1ccc(Nc2ccccc2)c(C)c1`: the Potency entry was “inactive and 54.5 µM (active)” in assay [1]; “inactive and 3.17 µM (active)” in assay [3]. Besides, the Potency result in assay [2], in assay [4] and in assay [6] was “inactive” in each case. Further, the molecule was called inactive in assay [5].
Turning to `Cc1ccc(S(N)(=O)=O)cc1`, the Potency result in assay [1], in assay [2], in assay [4] and in assay [7] was “inactive” throughout. Moreover, the Potency in assay [6] was 28.1 µM (active) and inactive.
`O=C(O)c1cc(C(=O)O)cc(S(=O)(=O)O)c1`: the Potency entry in assay [1], in assay [4] and in assay [6] was “inactive” each time. The Potency in assay [2] is 36 µM (active); in assay [7], “inactive and 39.9 µM (active)”. For the same molecule, in assay [5], the result was inactive.
In the case of `Nc1cc([N+](=O)[O-])ccc1O`, the Potency result in assay [1], in assay [2] and in assay [6] was “inactive” throughout. Further, the Potency in assay [3] was 39.9 µM (active) and inactive; in assay [4] it was 31.7 µM (active) and 39.7 µM (active). Further, the molecule was classed as inactive in assay [5].
For `CCCCCCCCCCCCS`, the Potency entry in assay [1], in assay [2], in assay [4], in assay [7] and in assay [6] was “inactive” each time.
Regarding `Oc1cccc2ccccc12`, the Potency was 23 µM (active) and 39.9 µM (active) in assay [3]; 36.5 µM (active) and 35.6 µM (active) in assay [4]. In addition, the call in assay [5] was inactive.
On to `O=C(O)c1ccccc1C(c1ccc(O)cc1)c1ccc(O)cc1`, for which the Potency in assay [1] is 2.44 µM (active) and inactive. The Potency result in assay [2] and in assay [6] was “inactive” each time. For the same molecule, the call in assay [5] was inactive.
In the case of `O=C(O)CC(C(=O)O)C(CC(=O)O)C(=O)O` (configuration not stated), the Potency result in assay [1], in assay [2], in assay [4] and in assay [6] was “inactive” each time.
Turning to `CCCCN(CCCC)CCCC`, the Potency entry in assay [1], in assay [2] and in assay [6] was “inactive” throughout. Also, the Potency in assay [4] is 89.4 µM (active). The molecule was called inactive in assay [5].
As for `COc1ccc(Cl)cc1C(=O)NCCc1ccc(S(=O)(=O)NC(=O)NC2CCCCC2)cc1`, the Potency result in assay [2] and in assay [7] was “inactive” in each case.
On to `O=C(O)c1ccc(C(=O)O)cc1`, for which the Potency result in assay [1], in assay [2], in assay [4] and in assay [6] was “inactive” throughout. In assay [5], the molecule was classed as inactive.
On to `C[C@H]1C[C@@H]2[C@H]([C@@H](O)C[C@@]3(C)[C@H]2CC[C@]3(O)C(=O)CO)[C@@]2(C)C=CC(=O)C=C12`, for which the Potency in assay [8] is 1.58 µM (active). Moreover, the Potency entry in assay [7] is “inactive”. The call in assay [5] was inactive.
On to `Cc1ccc2oc(=O)ccc2c1`, for which the Potency in assay [1] was 31.5 µM (active) and inactive. Further, the Potency result in assay [2], in assay [4] and in assay [6] was “inactive” throughout.
Consider `OCCOCCN1CCN(C2=Nc3ccccc3Sc3ccccc32)CC1`, for which the max activation in assay [8] was 9.6% (inactive).
Regarding `CCCCCC/C(C=O)=C\c1ccccc1`, the Potency entry in assay [1], in assay [2] and in assay [6] was “inactive” in each case. Moreover, in assay [4], the Potency was 35.6 µM (active). Moreover, the result in assay [5] was inactive.
For `CC1=CC(=O)NS(=O)(=O)O1`, the max activation in assay [8] was -3.96% (inactive). Also, the result in assay [5] was inactive.
`CCc1ccc(CCOc2ccc(CC3SC(=O)NC3=O)cc2)nc1` (configuration not stated): the max activation in assay [8] was -8.65% (inactive). The Potency result in assay [2] and in assay [3] was “inactive” each time. Also, the Potency in assay [4] is 31.7 µM (active) and 30.9 µM (active).
Take `NNc1nncc2ccccc12`: in assay [8], the Potency is 0.112 µM (active). Further, the result in assay [5] was inactive.
For `CCCCCCCCC/C=C/CC1CC(=O)OC1=O` (configuration not stated), the Potency result in assay [1] and in assay [6] was “inactive” throughout. Also, the Potency result in assay [2] was “inactive and 39.9 µM (active)”; in assay [4], 80 µM (active) and 39.9 µM (active). Moreover, the molecule was called inactive in assay [5].
As to `CC(O)COCC(C)O` (configuration not stated), the Potency result in assay [1], in assay [2], in assay [4] and in assay [6] was “inactive” in each case.
Regarding `COS(C)(=O)=O`, the Potency entry in assay [1], in assay [2], in assay [4] and in assay [6] was “inactive” throughout.
Take `CN(C)CCC(c1ccccc1)c1ccccn1` (configuration not stated): the max activation in assay [8] was -3.67% (inactive). Further, the Potency was 35.7 µM (active) in assay [2]; 40 µM (active) and inactive in assay [7]. Further, the Potency result in assay [4] and in assay [6] was “inactive” in each case. Moreover, in assay [5], the molecule was called inactive.
For the molecule `OCc1cccnc1`, in assay [5], the call was inactive.
With `CCCCOC(=O)COc1ccc(Cl)cc1Cl`, the Potency result in assay [1], in assay [2] and in assay [6] was “inactive” in each case. For the same molecule, the Potency in assay [4] is 36 µM (active) and 35.6 µM (active).
`COc1ccc(NC(C)=O)cc1N`: the Potency entry in assay [2] and in assay [6] was “inactive” throughout. Also, the Potency in assay [3] was 39.8 µM (active) and 39.9 µM (active); in assay [7] it was 17.8 µM (active) and 25.2 µM (active). In addition, in assay [5], the outcome was inactive.
For the molecule `ON=C1CCCCC1`, the Potency entry in assay [1], in assay [2], in assay [4] and in assay [6] was “inactive” in each case. For the same molecule, the call in assay [5] was inactive.
Take `COc1cc(Cc2cnc(N)nc2N)cc(OC)c1OC`: the Potency entry in assay [2], in assay [3] and in assay [4] was “inactive” in each case. Also, in assay [7], the Potency is 35.5 µM (active) and inactive. Besides, in assay [5], the outcome was inactive.
Turning to `COCCCOc1ccnc(CS(=O)c2nc3ccccc3[nH]2)c1C` (configuration not stated), the Potency in assay [8] is 14.1 µM (active). Besides, the molecule was called inactive in assay [5].
Regarding `c1ccc2scnc2c1`, the Potency entry in assay [1], in assay [2], in assay [4] and in assay [6] was “inactive” throughout. In addition, in assay [5], the call was inactive.
With `c1c[nH]cn1`, the Potency result in assay [1] and in assay [7] was “inactive” throughout. In assay [3], the Potency was 84.4 µM (active).
On to `c1ccc(OCCOc2ccccc2)cc1`, for which the Potency in assay [1] was 61.1 µM (active) and 24.3 µM (active); in assay [4], 28.2 µM (active) and 22.4 µM (active); in assay [7], 15.9 µM (active) and 20 µM (active). The Potency entry in assay [2] and in assay [6] was “inactive” in each case.
In the case of `Cc1cccc(O)c1`, the Potency result in assay [1], in assay [2], in assay [4] and in assay [6] was “inactive” throughout.
For the molecule `CC(C)c1ccc(S(=O)(=O)O)cc1`, the Potency entry in assay [1], in assay [2], in assay [4] and in assay [6] was “inactive” each time.
On to `O=C1CCC(N2C(=O)c3ccccc3C2=O)C(=O)N1` (configuration not stated), for which the Potency result in assay [1], in assay [4], in assay [7] and in assay [6] was “inactive” in each case. For the same molecule, the molecule was called inactive in assay [5].
For `OCC(CO)(CBr)CBr`, the Potency result in assay [1], in assay [2], in assay [4] and in assay [6] was “inactive” throughout. Further, the molecule was called inactive in assay [5].
In the case of `C=C(C)C(=O)OCCOCCOCCOC(=O)C(=C)C`, the Potency result in assay [1] and in assay [6] was “inactive” throughout. Further, the Potency was 20 µM (active) and inactive in assay [2]; 40 µM (active) in assay [4]. In addition, the call in assay [5] was inactive.
Regarding `CCCSc1ccc2nc(NC(=O)OC)[nH]c2c1`, the Potency result in assay [2] and in assay [3] was “inactive” each time.
On to `N[C@@H](Cc1cc(I)c(Oc2cc(I)c(O)c(I)c2)c(I)c1)C(=O)O`, for which the max activation in assay [8] was -0.369% (inactive). Further, the Potency result in assay [2], in assay [3] and in assay [6] was “inactive” each time. The molecule was called inactive in assay [5].
Regarding `CCCCC(CC)COC(=O)CCCCC(=O)OCC(CC)CCCC` (configuration not stated), the Potency entry in assay [1], in assay [2] and in assay [6] was “inactive” each time. Further, the Potency in assay [4] is 28.3 µM (active). In assay [5], the molecule was called inactive.
Take `Cc1occc(=O)c1O`: the Potency entry in assay [1], in assay [2], in assay [7] and in assay [6] was “inactive” in each case. Besides, the call in assay [5] was inactive.
For `CN(C)CCOCCN(C)C`, the Potency result in assay [1], in assay [2], in assay [4] and in assay [6] was “inactive” in each case. Also, the result in assay [5] was inactive.
Turning to `CC(C)CC(=O)CC(C)C`, the Potency entry in assay [1], in assay [2] and in assay [4] was “inactive” each time. Further, in assay [5], the result was inactive. Besides, the Potency in assay [6] was 22.7 µM (active) and inactive.
